# According to PubChem BioAssay (EPA / NIEHS):
# Some structures have more than one record in an assay (separate samples or runs), and their calls can disagree. Calls of active or inactive are those of the source. The calls were made as follows: active = hit-call score of the fitted dose curve at least 0.9, where 1 is the maximum; inactive = score below 0.9.
# Tests used:
# [1] = read-out: Transforming growth factor beta 1 (TGFb1), TGFB1 (gene 7040); assay: BSK_KF3CT_TGFb1: BioMAP Diversity Plus: KF3CT Assay for Transforming growth factor beta 1 (TGFb1) Biomarker Activity (AID 2283072); settings: primary human keratinocytes with fibroblasts; actives raise or lower the signal
# Summary of the method: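 KF3CT co-culture (keratinocytes + fibroblasts), 24 h exposure → TGF-b1 ELISA → bidirectional fit, DMSO = baseline. Parallel SRB total-protein staining (0.1% SRB, 10% TCA fixation, 560 nm) for cytotoxicity.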
# [2] = read-out: C-C motif chemokine 2 (Homo sapiens) (UniProt P13500); assay: BSK_KF3CT_MCP1: BioMAP Diversity Plus: KF3CT Assay for Monocyte Chemoattractant Protein 1 (MCP1/CCL2) Biomarker Activity (AID 2283073); settings: primary human keratinocytes with fibroblasts; actives raise or lower the signal
# Summary of the method: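 ELISA read-out of MCP-1, 24 h post-dose, in primary human skin keratinocytes co-cultured with fibroblasts. Parallel SRB staining monitors cytotoxicity; changes fitted both directions relative to DMSO.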
# [3] = read-out: Matrix Metallopeptidase 9 (MMP9), MMP9 (gene 4318); assay: BSK_KF3CT_MMP9: BioMAP Diversity Plus: KF3CT Assay for Matrix Metallopeptidase 9 (MMP9) Biomarker Activity (AID 2283074); settings: primary human keratinocytes with fibroblasts; actives raise or lower the signal
# Summary of the method: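 Values come from bidirectional fitting relative to DMSO of MMP-9 levels, which were measured by ELISA. Measurements were taken 24 h after chemical dosing of a keratinocyte and foreskin fibroblast co-culture.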
# [4] = read-out: urokinase plasminogen activator (uPA), PLAU (gene 5328); assay: BSK_KF3CT_uPA: BioMAP Diversity Plus: KF3CT Assay for urokinase plasminogen activator (uPA) Biomarker Activity (AID 2283075); settings: primary human keratinocytes with fibroblasts; actives raise or lower the signal
# Summary of the method: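 Values derive from bidirectional fitting against DMSO controls. Keratinocyte/foreskin fibroblast co-cultures received chemical; 24 h later uPA was detected by ELISA, with SRB total-protein staining in parallel wells for overt cytotoxicity.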
# CD40, CD40 (gene 958) [5] = assay: BSK_LPS_CD40: BioMAP Diversity Plus: LPS Assay for CD40 Biomarker Activity (AID 2283076); settings: primary human HUVEC with PBMC; actives raise or lower the signal
# Summary of the method: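 In the LPS system of human endothelial cells with peripheral blood mononuclear cells, CD40 levels were read by ELISA 24 h post-treatment. Signal changes in either direction were fitted against the DMSO baseline, with parallel SRB protein staining.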
# [6] = read-out: E-selectin (Homo sapiens) (UniProt P16581); assay: BSK_LPS_Eselectin: BioMAP Diversity Plus: LPS Assay for Eselectin Biomarker Activity (AID 2283077); settings: primary human HUVEC with PBMC; actives raise or lower the signal
# Summary of the method: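 E-selectin ELISA on LPS-stimulated endothelial cell/PBMC co-cultures, read 24 h post-treatment; gains and losses fitted against DMSO. Parallel SRB staining (0.1% SRB after 10% TCA fixation, 560 nm) flags overt cytotoxicity.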
# [7] = read-out: Interleukin-8 (IL8), CXCL8 (gene 3576); assay: BSK_LPS_IL8: BioMAP Diversity Plus: LPS Assay for Interleukin-8 (IL8) Biomarker Activity (AID 2283078); settings: primary human HUVEC with PBMC; actives raise or lower the signal
# Summary of the method: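 ELISA read-out of IL-8 after 24 h chemical treatment of LPS-activated endothelial/PBMC human primary co-cultures. Changes either up or down relative to DMSO; overt cytotoxicity checked by sulforhodamine B staining in parallel wells.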
# [8] = read-out: Monocyte Chemoattractant Protein-1 (MCP1), CCL2 (gene 6347); assay: BSK_LPS_MCP1: BioMAP Diversity Plus: LPS Assay for Monocyte Chemoattractant Protein-1 (MCP1) Biomarker Activity (AID 2283081); settings: primary human HUVEC with PBMC; actives raise or lower the signal
# Summary of the method: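 Secreted MCP-1 read by ELISA at 24 h post-dosing in an LPS-activated co-culture of endothelial cells with peripheral blood mononuclear cells. Fits run in both directions, DMSO as baseline; parallel SRB staining tracks overt cytotoxicity.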
# [9] = BSK_LPS_PGE2: BioMAP Diversity Plus: LPS Assay for Prostaglandin E2 (PGE2) Biomarker Activity (AID 2283082); settings: primary human HUVEC with PBMC; actives raise or lower the signal
# Summary of the method: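 Compounds were added to the LPS co-culture of endothelium and PBMC, and PGE2 was measured by ELISA after 24 h. Responses in either direction were fitted with DMSO as baseline.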
# [10] = read-out: Macrophage colony-stimulating factor (MCSF), CSF1 (gene 1435); assay: BSK_LPS_MCSF: BioMAP Diversity Plus: LPS Assay for Macrophage colony-stimulating factor (MCSF) Biomarker Activity (AID 2283083); settings: primary human HUVEC with PBMC; actives raise or lower the signal
# Summary of the method: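 Bidirectional fitting against DMSO was applied to M-CSF levels read by ELISA at 24 h post-dose. The system pairs human umbilical vein endothelium with peripheral blood mononuclear cells; parallel SRB staining tracked cytotoxicity.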
# [11] = read-out: Tissue Factor, F3 (gene 2152); assay: BSK_LPS_TissueFactor: BioMAP Diversity Plus: LPS Assay for Tissue Factor Biomarker Activity (AID 2283084); settings: primary human HUVEC with PBMC; actives raise or lower the signal
# Summary of the method: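 Compound was added to an endothelial cell/PBMC co-culture, and after 24 h tissue factor (CD142) was read by ELISA. Gain or loss of signal was fitted against a DMSO baseline, and parallel SRB staining (560 nm) tracked overt cytotoxicity.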
# [12] = read-out: Tumor necrosis factor (Homo sapiens) (UniProt P01375); assay: BSK_LPS_TNFa: BioMAP Diversity Plus: LPS Assay for Tumour Necrosis Factor alpha (TNFa) Biomarker Activity (AID 2283085); settings: primary human HUVEC with PBMC; actives raise or lower the signal;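 as to AC50: TNFa protein level quantified by ELISA in the co-culture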
# Summary of the method: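 Cells (umbilical vein endothelium plus peripheral blood mononuclear cells) were dosed with chemical, incubated 24 h, then TNFa was quantified by ELISA; values derive from bidirectional fitting with DMSO as baseline.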
# [13] = read-out: Vascular cell adhesion molecule 1 (VCAM1), VCAM1 (gene 7412); assay: BSK_LPS_VCAM1: BioMAP Diversity Plus: LPS Assay for Vascular cell adhesion molecule 1 (VCAM1) Biomarker Activity (AID 2283086); settings: primary human HUVEC with PBMC; actives raise or lower the signal
# Summary of the method: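 Cells are dosed in an LPS-stimulated endothelial/mononuclear co-culture and, after 24 h, VCAM-1 is quantified by ELISA. Activity in either direction is fitted relative to the DMSO negative control.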
# CD38, CD38 (gene 952) = assay: BSK_SAg_CD38: BioMAP Diversity Plus: SAg Assay for CD38 Biomarker Activity (AID 2283087); settings: primary human HUVEC with PBMC; actives raise or lower the signal
# Summary of the method: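 CD38 quantified by ELISA (fluorescence) in a superantigen-activated endothelial cell–PBMC co-culture at 24 h post-dose. Activity fitted in both directions relative to DMSO; parallel SRB and Alamar Blue cytotoxicity read-outs.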
# CD40, CD40 (gene 958) [14] = assay: BSK_SAg_CD40: BioMAP Diversity Plus: SAg Assay for CD40 Biomarker Activity (AID 2283088); settings: primary human HUVEC with PBMC; actives raise or lower the signal
# Summary of the method: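 CD40 is measured by fluorescence ELISA in an endothelial/PBMC primary human co-culture at 24 h post-dose. Fitting is bidirectional, DMSO baseline. Parallel SRB staining (560 nm) flags cytotoxicity.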
# CD69, CD69 (gene 969) = assay: BSK_SAg_CD69: BioMAP Diversity Plus: SAg Assay for CD69 Biomarker Activity (AID 2283089); settings: primary human HUVEC with PBMC; actives raise or lower the signal
# Summary of the method: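 ELISA, fluorescence read-out: CD69 on human umbilical vein endothelial cell + PBMC co-culture, 24 h post-dosing. Gain or loss of signal fitted bidirectionally against DMSO baseline.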
# [15] = read-out: Monocyte Chemoattractant Protein-1 (MCP1), CCL2 (gene 6347); assay: BSK_SAg_MCP1: BioMAP Diversity Plus: SAg Assay for Monocyte Chemoattractant Protein-1 (MCP1) Biomarker Activity (AID 2283090); settings: primary human HUVEC with PBMC; actives raise or lower the signal
# Summary of the method: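 Values derive from bidirectional fitting of ELISA-measured MCP1 against DMSO controls. Readings were taken 24 h after dosing human vascular endothelial cells co-cultured with peripheral blood mononuclear cells under superantigen stimulation.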
# [16] = read-out: E-selectin (Homo sapiens) (UniProt P16581); assay: BSK_SAg_Eselectin: BioMAP Diversity Plus: SAg Assay for Eselectin Biomarker Activity (AID 2283091); settings: primary human HUVEC with PBMC; actives raise or lower the signal
# Summary of the method: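 Cell-surface E-selectin is read by ELISA at 24 h in the SAg co-culture of HUVEC and PBMC. Curves are fitted in both directions relative to DMSO. Parallel SRB total-protein staining tracks overt toxicity.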
# Tumor necrosis factor (Homo sapiens), sequence (P01375 whole entry, looked up): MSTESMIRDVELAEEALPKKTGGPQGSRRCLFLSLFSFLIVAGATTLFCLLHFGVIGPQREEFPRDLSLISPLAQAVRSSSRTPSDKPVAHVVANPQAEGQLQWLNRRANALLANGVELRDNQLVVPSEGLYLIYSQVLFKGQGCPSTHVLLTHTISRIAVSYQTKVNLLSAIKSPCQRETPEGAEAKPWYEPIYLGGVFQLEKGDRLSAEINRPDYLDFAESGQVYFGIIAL
# E-selectin (Homo sapiens), sequence (P16581 whole entry, looked up): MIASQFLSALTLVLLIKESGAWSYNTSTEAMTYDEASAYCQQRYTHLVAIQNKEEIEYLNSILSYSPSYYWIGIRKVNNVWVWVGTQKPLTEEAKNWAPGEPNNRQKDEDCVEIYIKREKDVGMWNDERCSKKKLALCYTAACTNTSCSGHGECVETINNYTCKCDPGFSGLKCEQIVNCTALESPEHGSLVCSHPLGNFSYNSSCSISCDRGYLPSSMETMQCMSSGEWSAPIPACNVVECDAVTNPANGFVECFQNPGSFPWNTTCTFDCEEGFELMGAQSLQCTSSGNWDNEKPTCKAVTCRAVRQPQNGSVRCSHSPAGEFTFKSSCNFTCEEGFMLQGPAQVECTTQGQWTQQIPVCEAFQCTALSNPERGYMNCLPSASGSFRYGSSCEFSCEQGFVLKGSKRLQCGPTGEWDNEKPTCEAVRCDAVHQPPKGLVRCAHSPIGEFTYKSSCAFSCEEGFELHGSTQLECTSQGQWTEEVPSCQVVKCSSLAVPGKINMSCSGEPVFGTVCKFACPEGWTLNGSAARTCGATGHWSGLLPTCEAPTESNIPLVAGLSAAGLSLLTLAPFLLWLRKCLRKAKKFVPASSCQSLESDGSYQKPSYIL
smiles,measurement,setting,value
S=C(S)NCCNC(=S)S.[Mn+2].[S-]C([S-])=NCCN=C([S-])[S-].[Zn+2],outcome,[1],inactive
same,outcome,[2],inactive
same,outcome,[3],inactive
same,outcome,[4],inactive
same,outcome,"CD40, CD40 (gene 958) [5]",inactive
same,outcome,[6],inactive
same,outcome,[7],inactive
same,outcome,[8],inactive
same,outcome,[9],inactive
same,outcome,[10],inactive
same,outcome,[11],inactive
same,AC50,[12],2.39 µM (active)
same,outcome,[12],inactive
same,AC50,[13],8.85 µM (active)
same,outcome,[13],inactive
same,outcome,"CD38, CD38 (gene 952)",inactive
same,outcome,"CD40, CD40 (gene 958) [14]",inactive
same,outcome,"CD69, CD69 (gene 969)",inactive
same,outcome,[15],inactive
same,AC50,[16],12.4 µM (active)
same,outcome,[16],inactive
